“And” between values parts separate entries of the source, which are not always exact repeats. Equal values may be shown once. Results filed as inconclusive are left out. The source made the active and inactive calls. Unless noted, the call rests on the fitted dose curve; in most records, active means well fitted curve in the direction sought with a large enough effect; inconclusive means small, poorly fitted or top-dose-only effect, or another doubt; inactive means no such curve, though single readings can be large; an effect the other way counts as inactive or inconclusive.
What was measured:
[1] = Cell Viability - BJ (AID 421; calls by dose curve;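 further: potency means the concentration at half of the fitted maximal effect; cells exposed to compound for 40 hours at 37 °C before readout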); details: BJ fibroblast viability, qHTS
In short: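 Cytotoxicity in human BJ foreskin fibroblasts is scored as loss of cellular ATP after a 40-hour exposure, measured by luciferase luminescence. Controls are DMSO and 100 uM tamoxifen.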

[2] = Cell Viability - Jurkat (AID 426;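 active means dose-dependent loss of cell ATP signal giving a full or clear fitted curve, ranked by lower potency value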; further: potency means the concentration at half of the fitted maximal effect); details: qHTS
In short: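 Jurkat (Clone E6-1) cells, 5000/well in complete medium, exposed to compounds for 40 hr at 37C; intracellular ATP measured by CellTiter-Glo luminescence after 20 min at room temperature. AC50 from Hill fits.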

[3] = Cell Viability - Hek293 (AID 427;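 active means compounds whose dose-response curve shows a full or clear partial loss of cell viability, called from curve shape rather than a numeric limit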;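 further: potency means the concentration at half of the fitted maximal effect; cells exposed to compound for 40 hours at 37 °C before reading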); details: qHTS
In short: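 qHTS, human embryonic kidney (adenovirus-transformed) cells; 40 hr cpd, 37 °C; CellTiter-Glo ATP luminescence. Norm: DMSO = 0, 100 uM tamoxifen = 100% inhibition. Hill-fit AC50.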

[4] = Cell Viability - HepG2 (AID 433; calls by dose curve;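 further: potency means the concentration at half of the fitted maximal effect; potency for ATP loss meaning cytotoxicity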); details: qHTS
In short: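 In this qHTS format, a 40 h, 37 °C compound incubation of HepG2 cells in complete medium precedes a 20 min CellTiter-Glo step at room temperature. Tamoxifen and doxorubicin serve as positive controls; Hill-equation fits yield AC50.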

[5] = Cell Viability - MRC5 (AID 434; calls by dose curve;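 further: potency means the concentration at half of the fitted maximal effect; potency reflects cytotoxicity seen as loss of intracellular ATP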); details: MRC5 lung fibroblast viability, qHTS
In short: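 MRC5 normal human lung fibroblasts, 1500 cells/well, exposed to compound for 40 hr at 37 C. Cellular ATP was read by CellTiter-Glo luminescence; data normalized to DMSO and 100 uM tamoxifen, with AC50 from Hill fits.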

[6] = Cell Viability - Mesenchymal (AID 546); details: mesenchymal cells viability, qHTS; series mostly up to 91.7 µM;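 further: cells exposed to compound for 40 hours before reading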
In short: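 Human kidney mesenchymal cells from normal renal glomeruli, 1000 cells/well, rested 5 hr at 37 °C, then treated 40 hr at 37 °C in complete medium. Cellular ATP read by CellTiter-Glo luminescence; AC50 from Hill-equation fits.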

[7] = Cellular Toxicity (caspase-3) HepG2 (AID 654); details: HepG2 caspase-3 activation, luminescence, 0% = DMSO only, 100% = tamoxifen; series mostly up to 92.2 µM;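 further: cells exposed to compound for 16 hours before reading; 0% = DMSO alone and 100% = caspase signal from 100 µM tamoxifen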
In short: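 HepG2 cells (1500/well) were treated 16 h at 37 °C in complete medium, then caspase 3/7 activity was read by Caspase-Glo luminescence. Data were normalized to DMSO and 100 uM tamoxifen; AC50 came from Hill-equation fits of qHTS concentration-response.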

[8] = Cellular Toxicity (caspase-3) HUV-EC-C (AID 656); details: HUV-EC-C cells, caspase-3 activation (apoptosis), vehicle = 0, 100 µM tamoxifen = 100%; series mostly up to 92.2 µM
In short: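 Concentration-dependent caspase 3/7 induction was assessed in HUV-EC-C cells exposed for 16 hours. Data scaled between DMSO and tamoxifen (100 uM) controls.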

[9] = Cellular Toxicity (caspase-3) BJ (AID 658); details: BJ fibroblasts, luminescence, normalized: DMSO 0%, staurosporine 100%; series mostly up to 91.7 µM
In short: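 BJ human foreskin fibroblasts, 1000 cells/well, treated 16 hours at 37 °C in complete medium; caspase 3/7 activity by Caspase-Glo luminescence after 1 hr at room temperature. Normalized to DMSO and 10 uM staurosporine; AC50 from Hill fits.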

[10] = Cellular Toxicity (caspase-3) MRC-5 (AID 659); details: MRC-5 cells, luminescence, normalized: DMSO 0%, 10 µM staurosporine 100%; series mostly up to 91.7 µM
In short: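 MRC-5 human normal lung fibroblasts, 1500 cells/well, treated 16 h at 37 °C in complete medium. Caspase 3/7 measured by Caspase-Glo luminescence after 1 h at room temperature. Normalized to DMSO and 10 uM staurosporine; AC50 from Hill fit.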

[11] = Cellular Toxicity (caspase-3) SK-N-SH (AID 661); details: SK-N-SH caspase-3 activation, qHTS; series mostly up to 91.7 µM
In short: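 Human SK-N-SH neuroblastoma cells, 1500/well, were exposed to compounds for 16 hours at 37 °C. Caspase-Glo 3/7 luminescence was normalized to DMSO (basal) and 10 uM staurosporine (100%), and AC50 came from a Hill fit.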

[12] = Cellular Toxicity (caspase-3) Hek293 (AID 664); details: HEK293 caspase-3 activation, DMSO = 0%, 100 µM tamoxifen = 100%; at 92.2 µM (top of the series);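 further: cells exposed to compound for 16 h at 37 °C before readout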
In short: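 HEK293 cells in complete medium treated 16 h at 37 °C, then Caspase-Glo 3/7 luminescence read after 20 min at room temperature. Normalized to DMSO and 100 uM tamoxifen; AC50 from Hill fit of concentration-response.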

[13] = MultiTox-Fluor Cytotoxicity Assay - LYMP1-001 - Dead Cells (AID 946); details: LYMP1-001 lymphoblastoid cells, dead-cell protease fluorescence; series mostly up to 92.2 µM
In short: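 Seed 2500 LYMP1-001 cells/well, incubate 5 hr at 37 C; add compound, 16 hr at 37 C; add MultiTox-Fluor reagent, 60 min RT; read dead-cell fluorescence Ex/Em=485/520. Normalize to DMSO and 15 uM tetraoctylammonium bromide.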

[14] = Cell Viability - LYMP1-002 - Assay at 16 hr (AID 948); details: LYMP1-002 lymphoblastoid cell viability; series mostly up to 92.2 µM;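 further: 0% = DMSO alone and full effect = 92 µM tetraoctylammonium bromide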
In short: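 In this qHTS, lymphoblastoid LYMP1-002 cells (human) receive compounds for 16 hr at 37 C. Viability is taken from CellTiter-Glo ATP luminescence, and AC50 derives from standard Hill fits.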

[15] = MultiTox-Fluor Cytotoxicity Assay - LYMP1-002 - Live Cells (AID 955); details: LYMP1-002 lymphoblastoid live-cell protease fluorescence viability; series mostly up to 46.1 µM; further: on the % scale 0 is the no-effect control and ±100 the full control effect
In short: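 Human lymphoblastoid LYMP1-002 cells, 2500/well, treated 16 h at 37 C in complete medium. Live-cell protease activity via GF-AFC fluorescence (Ex/Em 405/510) after 60 min reagent incubation; AC50 from Hill fits.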

[16] = MultiTox-Fluor Cytotoxicity Assay - LYMP1-003 - Dead Cells (AID 961); details: LYMP1-003 lymphoblastoid cells, dead-cell protease fluorescence; series mostly up to 92.2 µM; further: nearly all actives have a fitted effect of over 70% in size
In short: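 LYMP1-003 lymphoblastoid, 2500 cells/well, 5 hr settle then 16 hr cpd at 37 C; MultiTox-Fluor reagent 60 min RT; Ex/Em 485/520 dead-cell signal; norm. DMSO = 0%, 15 uM tetraoctylammonium bromide = 100%; Hill AC50.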

[17] = Cell Viability - LYMP2-016 (AID 984); details: LYMP2-016 lymphoblastoid cell viability, qHTS; series mostly up to 92.2 µM; further: on the % scale 0 is the no-effect control and ±100 the full control effect; nearly all actives have a fitted effect of over 55% in size
In short: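 Concentration-dependent ATP depletion measured in LYMP2-016 lymphoblastoid cells, 24 h, 37 C; luciferase-based luminescent detection; Hill-equation AC50.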

[18] = Cell Viability - LYMP2-026 (AID 989); details: LYMP2-026 lymphoblastoid cell viability, qHTS; series mostly up to 92.2 µM; further: on the % scale 0 is the no-effect control and ±100 the full control effect; nearly all actives have a fitted effect of over 50% in size
In short: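 Human lymphoblastoid LYMP2-026 cells, 2500/well, exposed to compound 24 h at 37 C in complete medium. Viability as intracellular ATP by CellTiter-Glo luminescence; AC50 from Hill fits of qHTS concentration-response.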

[19] = qHTS Assay for Identification of Small Molecule Inducers of Hypoxia Response (AID 2120; active means well fitted curve in the direction sought with a large enough effect in the signal ratio, with a control signal flat, not every such curve was filed as active; the % refers to the signal ratio; further: 0% is about no effect); details: hypoxia response reporter cells, beta-lactamase ratio readout; series mostly up to 104 µM
In short: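 HRE-bla ME-180 cells in Opti-MEM with 0.5% dialyzed FBS, pre-plated 4-5 h, then compound titration for 17 h at 37 degrees Celsius. CCF4 loaded 2.5 h at room temperature; 460/530 nm ratio gave %Activity and AC50 for induction.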

[20] = target: Peroxisome proliferator-activated receptor alpha (Homo sapiens) (UniProt Q07869); assay: qHTS assay for small molecule agonists of the peroxisome proliferator-activated receptor alpha (PPARalpha) signaling pathway (AID 651778); details: PathHunter PPARalpha complementation, chemiluminescence, 6 h; hits give high values; further: % of control where 0% means no effect
Peroxisome proliferator-activated receptor alpha (Homo sapiens), sequence (Q07869 whole entry, looked up, the tested form may be a part): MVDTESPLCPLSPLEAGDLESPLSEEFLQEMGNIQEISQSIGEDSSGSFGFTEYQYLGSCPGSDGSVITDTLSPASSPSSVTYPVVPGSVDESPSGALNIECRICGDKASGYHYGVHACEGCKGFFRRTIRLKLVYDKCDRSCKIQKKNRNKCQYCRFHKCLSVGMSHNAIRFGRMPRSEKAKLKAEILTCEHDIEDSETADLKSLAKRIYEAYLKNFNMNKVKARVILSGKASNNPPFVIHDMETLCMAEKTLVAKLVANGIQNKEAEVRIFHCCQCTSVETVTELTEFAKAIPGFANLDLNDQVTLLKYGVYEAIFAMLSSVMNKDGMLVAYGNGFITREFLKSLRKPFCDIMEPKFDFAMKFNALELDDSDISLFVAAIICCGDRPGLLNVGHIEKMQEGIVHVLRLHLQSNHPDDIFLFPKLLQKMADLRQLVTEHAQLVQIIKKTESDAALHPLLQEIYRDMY
In short: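 Enzyme-fragment complementation assay in which ligand-bound PPARalpha translocates and forms an active enzyme that generates chemiluminescence. Cells were plated overnight, exposed to compound for 6 hr at 37 C, and then given detection reagent for 60 min at room temperature.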

O=C(O)CBr
inactive: Potency [1] > 92 µM | Potency [2] > 92 µM | Potency [3] > 92 µM | Potency [4] > 92 µM | Potency [5] > 92 µM | Potency [6] | outcome [7] | outcome [8] | outcome [9] | outcome [10] | Potency [11] | caspase-3 activation [12] 2.72% | outcome [13] | outcome [14] | outcome [15] | Potency [16] | Potency [17] | Potency [18] | Potency [19] | max response [20] 2.06%

O=C(O)c1cc(Cl)ccc1Cl
inactive: Potency [1] > 92 µM | Potency [2] > 92 µM | Potency [3] > 92 µM | Potency [4] > 92 µM | Potency [5] > 92 µM | Potency [6] | outcome [7] | outcome [8] | outcome [9] | outcome [10] | Potency [11] | caspase-3 activation [12] -1.49% | outcome [13] | outcome [14] | outcome [15] | Potency [16] | Potency [17] | Potency [18] | Potency [19] | max response [20] 5.32%

N#CCCC#N
inactive: Potency [1] > 92 µM | Potency [2] > 92 µM | Potency [3] > 92 µM | Potency [4] > 92 µM | Potency [5] > 92 µM | Potency [6] | outcome [7] | outcome [8] | outcome [9] | outcome [10] | Potency [11] | caspase-3 activation [12] 1.14% | outcome [13] | outcome [14] | outcome [15] | Potency [16] | Potency [17] | Potency [18] | Potency [19] | max response [20] -2.27%

Cc1coc2c1CCC(C)C2 (stereo not given)
inactive: Potency [1] > 92 µM | Potency [2] > 92 µM | Potency [3] > 92 µM | Potency [4] > 92 µM | Potency [5] > 92 µM | Potency [6] | outcome [7] | outcome [8] | outcome [9] | outcome [10] | Potency [11] | caspase-3 activation [12] 0.975% | outcome [13] | outcome [14] | outcome [15] | Potency [16] | Potency [17] | Potency [18] | Potency [19] | max response [20] 9.95%

CC(C)(C)C(O)(CCc1ccc(Cl)cc1)Cn1cncn1 (stereo not given)
inactive: Potency [1] > 92 µM | Potency [2] > 92 µM | Potency [3] > 92 µM | Potency [4] > 92 µM | Potency [5] > 92 µM | Potency [6] | outcome [7] | outcome [8] | outcome [9] | outcome [10] | Potency [11] | caspase-3 activation [12] 3.2% | outcome [13] | outcome [14] | outcome [15] | Potency [16] | Potency [17] | Potency [18] | Potency [19] | max response [20] -3.73% and 1.11%

[O-][Cl+]O
inactive: Potency [1] > 92 µM | Potency [2] > 92 µM | Potency [3] > 92 µM | Potency [4] > 92 µM | Potency [5] > 92 µM | Potency [6] | outcome [7] | outcome [8] | outcome [9] | outcome [10] | Potency [11] | caspase-3 activation [12] 1.6% | outcome [13] | outcome [14] | outcome [15] | Potency [16] | Potency [17] | Potency [18] | Potency [19] | max response [20] 0.737%

Oc1cc(Cl)ccc1Cl
inactive: Potency [1] > 92 µM | Potency [2] > 92 µM | Potency [3] > 92 µM | Potency [4] > 92 µM | Potency [5] > 92 µM | Potency [6] | outcome [7] | outcome [8] | outcome [9] | outcome [10] | Potency [11] | caspase-3 activation [12] -1.46% | outcome [13] | outcome [14] | outcome [15] | Potency [16] | Potency [17] | Potency [18] | Potency [19] | max response [20] -3.18% and 0.376%

C=CCc1cc(OC)c2c(c1)OCO2
inactive: Potency [1] > 92 µM | Potency [2] > 92 µM | Potency [3] > 92 µM | Potency [4] > 92 µM | Potency [5] > 92 µM | Potency [6] | outcome [7] | outcome [8] | outcome [9] | outcome [10] | Potency [11] | caspase-3 activation [12] 1.27% | outcome [13] | outcome [14] | outcome [15] | Potency [16] | Potency [17] | Potency [18] | Potency [19] | max response [20] 5.39%

CCC[N+](=O)[O-]
inactive: Potency [1] > 92 µM | Potency [2] > 92 µM | Potency [3] > 92 µM | Potency [4] > 92 µM | Potency [5] > 92 µM | Potency [6] | outcome [7] | outcome [8] | outcome [9] | outcome [10] | Potency [11] | caspase-3 activation [12] 0.185% | outcome [13] | outcome [14] | outcome [15] | Potency [16] | Potency [17] | Potency [18] | Potency [19] | max response [20] -0.431%

CC1CC(=O)O1 (stereo not given)
inactive: Potency [1] > 92 µM | Potency [2] > 92 µM | Potency [3] > 92 µM | Potency [4] > 92 µM | Potency [5] > 92 µM | Potency [6] | outcome [7] | outcome [8] | outcome [9] | outcome [10] | Potency [11] | caspase-3 activation [12] -0.671% | outcome [13] | outcome [14] | outcome [15] | Potency [16] | Potency [17] | Potency [18] | Potency [19] | max response [20] -0.51%

ClC(Br)Br
inactive: Potency [1] > 92 µM | Potency [2] > 92 µM | Potency [3] > 92 µM | Potency [4] > 92 µM | Potency [5] > 92 µM | Potency [6] | outcome [7] | outcome [8] | outcome [9] | outcome [10] | Potency [11] | caspase-3 activation [12] -0.91% | outcome [13] | outcome [14] | outcome [15] | Potency [16] | Potency [17] | Potency [18] | Potency [19] | max response [20] -8.35%

Source: PubChem BioAssay (NCATS)
